Experimental data: PubChem BioAssay AID1445 (SRMLSC, 2008)
The whole screen tested about 220,000 compounds, of which about 910 (0.41%) were called active.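 Rule for the calls: active = primary inhibition above the hit cutoff, then over 50% inhibition at one or more dose response concentrations (cut at about 23% in these data, passing the limit was not always enough); inconclusive = conflicting primary data, or primary hits not chosen for dose response; inactive = low primary inhibition, or under 50% at every dose.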 The sample as a whole holds a higher share of actives than the screen did. Entries with a potency or affinity are not part of this list.

Molecular target: Aminopeptidase N (Plasmodium falciparum (isolate 3D7)) (UniProt O96935)
Test: P. falciparum M1AAP inhibitors, biochemical, fluorogenic H-Leu-NHMec substrate, 1536-well (AID 1445);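 note: plate controls were DMSO full reaction for no effect and no enzyme background for full effect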
Conditions: recombinant M1AAP, H-Leu-NHMec fluorogenic kinetic assay; at 30 µM, active compounds read high unless noted

Sequence of Aminopeptidase N (Plasmodium falciparum (isolate 3D7)) (O96935 whole entry, looked up): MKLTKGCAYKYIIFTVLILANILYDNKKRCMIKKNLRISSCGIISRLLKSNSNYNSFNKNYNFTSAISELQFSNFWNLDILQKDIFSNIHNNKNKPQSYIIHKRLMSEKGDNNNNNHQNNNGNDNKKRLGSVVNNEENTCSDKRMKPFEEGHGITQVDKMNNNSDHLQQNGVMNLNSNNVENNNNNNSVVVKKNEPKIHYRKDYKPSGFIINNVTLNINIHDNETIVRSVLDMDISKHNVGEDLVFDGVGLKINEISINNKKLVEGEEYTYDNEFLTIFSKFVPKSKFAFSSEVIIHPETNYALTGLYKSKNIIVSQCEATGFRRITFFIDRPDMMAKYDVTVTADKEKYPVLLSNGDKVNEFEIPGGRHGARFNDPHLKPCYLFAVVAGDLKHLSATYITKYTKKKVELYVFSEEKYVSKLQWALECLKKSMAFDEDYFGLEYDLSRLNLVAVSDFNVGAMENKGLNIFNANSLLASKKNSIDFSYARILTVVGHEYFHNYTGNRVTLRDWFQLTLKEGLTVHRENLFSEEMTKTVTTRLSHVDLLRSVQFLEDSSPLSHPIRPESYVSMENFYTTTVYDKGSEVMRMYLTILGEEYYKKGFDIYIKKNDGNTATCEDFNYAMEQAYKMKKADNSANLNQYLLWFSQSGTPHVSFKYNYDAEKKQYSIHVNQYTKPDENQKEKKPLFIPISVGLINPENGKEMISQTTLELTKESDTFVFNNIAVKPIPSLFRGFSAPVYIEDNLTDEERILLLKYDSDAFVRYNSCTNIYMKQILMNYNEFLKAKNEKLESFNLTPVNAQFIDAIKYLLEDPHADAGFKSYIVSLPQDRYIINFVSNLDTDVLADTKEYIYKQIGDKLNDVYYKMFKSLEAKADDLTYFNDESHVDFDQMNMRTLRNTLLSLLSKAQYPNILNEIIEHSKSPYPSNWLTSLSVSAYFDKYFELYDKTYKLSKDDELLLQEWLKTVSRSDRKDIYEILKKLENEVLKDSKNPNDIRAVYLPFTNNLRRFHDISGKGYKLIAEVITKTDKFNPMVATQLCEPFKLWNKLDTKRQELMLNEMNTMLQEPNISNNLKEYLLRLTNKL

| SMILES | inhibition |
| --- | --- |
| COc1ccc(NC(=O)Nc2cccc(Cl)c2Cl)c(OC)n1 | 4.95% (inactive) |
| O=[N+]([O-])c1ccc(Cl)cc1N1CCCCC1 | 4.92% (inactive) |
| Fc1ccc(C2=Nn3c(nnc3-c3ccco3)SC2)cc1 | 4.7% (inactive) |
| O=C(CCc1ccc(O)cc1)NNC(=S)NCCc1ccccc1 | -1.96% (inactive) |
| Cc1cc([N+](=O)[O-])ccc1NC(=S)NC(=O)C(c1ccccc1)c1ccccc1 | 9.66% (inactive) |
| O=C(Nc1ccccc1)/C(=C/c1cccnc1)NC(=O)c1ccco1 | -3.98% (inactive) |
| Cc1ccc2nc(-c3ccc(N)cc3)sc2c1 | 3.99% (inactive) |
| COc1ccccc1C(=O)Oc1cc(N)n(S(=O)(=O)c2ccccc2)n1 | 11.1% (inactive) |
| COCC(=O)Nc1cc(C(=O)NCCc2ccccc2)ccc1Cl | -6.24% (inactive) |
| O=C(CNC(=O)c1ccccc1Br)N/N=C/c1ccc(O)cc1 | -0.27% (inactive) |
| NS(=O)(=O)c1cccc(NC(=O)CCSc2ccc(Cl)cc2)c1 | 6.9% (inactive) |
| CC(=O)Nc1ccc(-c2csc(N/N=C(/C)c3ccccc3)n2)cc1 | 11.9% (inactive) |
| COC(=O)c1cc2oc(C)cc2n1CC(=O)N(C)c1ccccc1 | 24.4% (active) |
| Cc1cc(=O)oc2c(N)c(O)ccc12 | 8.69% (inactive) |
| CC(=O)c1ccc(NC(=O)c2ccc3nc(-c4ccco4)c(-c4ccco4)nc3c2)cc1 | 10.9% (inactive) |
| Cc1ccc(N(CC(=O)O)S(C)(=O)=O)cc1Cl | -5.06% (inactive) |
| Cn1c(=O)c2c(nc(SCCN3CCOCC3)n2Cc2ccc(F)cc2)n(C)c1=O | -1.46% (inactive) |
| CC1(C)Cc2nc3sc(C(=O)NCCO)c(N)c3cc2CO1 | 1.79% (inactive) |
| O=C1Nc2ncccc2OC1CCO (stereo unspecified) | 1.94% (inactive) |
| O=C(Cc1c(C(=O)O)[nH]c2ccc(Cl)cc12)Nc1ccc2c(c1)OCCO2 | 4.87% (inactive) |
| Cc1ccc(CN(Cc2cc3cc4c(cc3[nH]c2=O)OCCO4)Cc2nnnn2Cc2ccco2)cc1 | 22.7% (inactive) |
| COc1ccc2cc3cc(C(=O)NC(C)C)oc3nc2c1 | 13.4% (inactive) |
| CCOc1ccc(N(C(=O)c2ccccc2Cl)C2=NC(C)(C)CS2)cc1 | 5.11% (inactive) |

| SMILES | inhibition |
| --- | --- |
| CS(=O)(=O)N1CCN(c2ccc(NC(=S)NC(=O)c3ccccc3[N+](=O)[O-])cc2)CC1 | 2.8% (inactive) |
| N=c1c2c3c(sc2nc2n1CCC2)CCCC3 | 7.32% (inactive) |
| O=C1c2ccccc2C(=O)N1Cc1ccco1 | 3.2% (inactive) |
| COc1ccc(OC)c(S(=O)(=O)N2CCC(C(=O)NCc3ccccc3)CC2)c1 | 57.9% (active) |
| COc1ccccc1NC(=O)C1=C(C)NC(=O)NC1c1ccccc1F (stereo unspecified) | 5.11% (inactive) |
| COc1cc(/C=C2\OC(=O)c3c(OC)cccc32)ccc1O | 18.4% (inactive) |
| CC(C)CC(C(=O)Nn1cnnc1)N1C(=O)c2ccccc2C1=O (stereo unspecified) | 25.1% (active) |
| O=C1CC(N(O)C2CC(=O)N(Cc3ccccc3)C2=O)C(=O)N1Cc1ccccc1 (stereo unspecified) | 6.83% (inactive) |
| CCCCCn1c(-c2ccco2)nc2nc3ccccc3nc21 | 13% (inactive) |
| COc1ccc(-c2cc(C#N)nc(Oc3ccc(Cl)cc3)n2)cc1 | 6.45% (inactive) |
| Cc1nc(NCc2ccccc2)sc1C(=O)Nc1ccccc1 | -1.78% (inactive) |
| Cc1ccc(C(=O)NC2CCN(CC(=O)NCc3cccs3)CC2)cc1 | 15.8% (inactive) |
| CN(CC(=O)N1CCN(c2ccccn2)CC1)S(=O)(=O)c1cccc2nsnc12 | 3.43% (inactive) |
| O=C(Nn1c(Cc2cccs2)nc2ccccc2c1=O)c1ccc(F)c(F)c1 | 8.58% (inactive) |
| COc1ccc(/C=C/C(=O)NC(=S)Nc2ccc(S(N)(=O)=O)cc2)cc1 | 9.42% (inactive) |
| c1ccc(NC2=Nc3cccc4cccc2c34)cc1 | 1.68% (inactive) |
| COC(=O)CCP(=O)(O)Cc1ccccc1CP(=O)(O)CCC(=O)OC | 25.9% (active) |
| O=C1/C(=C/C=C/c2ccco2)SC(=S)N1c1ccc(O)cc1 | 15.5% (inactive) |
| COc1cccc(OC)c1NC(=O)CN1CCC(NC(=O)c2cccc(F)c2)CC1 | 20.7% (inactive) |
| COc1ccc(C(=O)NC(=S)Nc2ccc(N3CCOCC3)c(Cl)c2)cc1[N+](=O)[O-] | 14.5% (inactive) |
| O=C(COc1ccc(Cl)cc1)NNC(=O)c1cccnc1 | 3.11% (inactive) |
| CCN=C1S/C(=C\c2cc(Br)ccc2OCC(=O)OCC)C(=O)N1CC | 3.81% (inactive) |
| O=C(O)CCN1C(=O)/C(=C\c2ccc(-c3nc4ccccc4s3)o2)SC1=S | 20.7% (inactive) |

| SMILES | inhibition |
| --- | --- |
| CCOC(=O)CC1C(=O)NCCN1C(=O)c1cc2c(=O)n3cccc(C)c3nc2s1 (stereo unspecified) | 11.1% (inactive) |
| O=C(O)COc1c(-c2ccco2)oc2ccccc2c1=O | 9.28% (inactive) |
| COC(=O)c1c(C)oc2ccc(NS(=O)(=O)c3cccs3)cc12 | 6.82% (inactive) |
| COc1cc(/C=C/C(=O)O)cc(S(=O)(=O)Nc2ccccc2Cl)c1OC | 5.83% (inactive) |
| O=C(O)CCC(=O)Nc1nc2ccccc2s1 | 1.12% (inactive) |
| C=CCn1c(=N)c(C(=O)NCCCOC)cc2c(=O)n3ccccc3nc21 | 13.6% (inactive) |
| O=C(O)c1ccc2c(c1)C1C=CCC1C(c1ccncc1)N2 (stereo unspecified) | 9.23% (inactive) |
| Cc1cc(-c2nnc(SCC(=O)Nc3nc(-c4ccccc4)cs3)o2)no1 | 17.1% (inactive) |
| Cc1[nH][nH]c(=O)c1C(c1ccc([N+](=O)[O-])cc1)c1c(C)[nH][nH]c1=O | -16.2% (inactive) |
| O=C(Nc1cccc(-c2nc3ccccc3o2)c1)c1cccnc1 | 8.84% (inactive) |
| Nc1ccc2c(c1)nc(Cc1ccccc1)n2CCO | 9.11% (inactive) |
| Cc1ccc(-c2cc(C(=O)O)c3ccccc3n2)c(C)c1 | 3.63% (inactive) |
| N/C(=N\OC(=O)CCCOc1ccccc1)c1ccc([N+](=O)[O-])cc1 | 6.54% (inactive) |
| CN(C)CCNC(=O)NC1CCCCC1 | 4.13% (inactive) |
| O=C(NCc1ccc2c(c1)OCO2)C1CCCN(S(=O)(=O)c2cccc3nonc23)C1 (stereo unspecified) | 27.8% (active) |
| COc1ccc([N+](=O)[O-])cc1NS(=O)(=O)c1cccc(C(=O)O)c1 | 7.17% (inactive) |
| O=C(NC(NC(=S)Nc1ccc(Cl)c(Cl)c1)C(Cl)(Cl)Cl)c1ccco1 (stereo unspecified) | 9.33% (inactive) |
| NC(=O)Cn1c(-c2nonc2N)nc2ccccc21 | 2.36% (inactive) |
| CCOC(=O)c1c(-c2ccccc2)csc1N1C(=O)Nc2ccccc2N1O | 17% (inactive) |
| Cc1cccc(C)c1-n1c(C)cc(/C=N/NC(=O)CSc2ncccn2)c1C | 4.32% (inactive) |
| NC(=O)C1CCCN(C(=S)Nc2ccccc2)C1 (stereo unspecified) | 0.97% (inactive) |
| Cc1cc(C)nc(SCC(=O)Nc2ccc(S(=O)(=O)Nc3ncccn3)cc2)n1 | 3.26% (inactive) |
| Cc1ccc(-c2csc(NC(=O)CSc3nc4ccccc4[nH]3)n2)cc1 | 7.06% (inactive) |

| SMILES | inhibition |
| --- | --- |
| COc1cc([N+](=O)[O-])ccc1-c1ccc(/C=N/NC(N)=O)o1 | 0.13% (inactive) |
| C=CCN=C1S/C(=C\c2ccc(Cl)cc2)C(=O)N1CC=C | 3.89% (inactive) |
| C/C(=N\NC(=O)CCc1ccccc1)C1C(=O)c2ccccc2C1=O | 0.57% (inactive) |
| CCOC(=O)c1oc2ccccc2c1CN1CCN(C)CC1 | 0.88% (inactive) |
| O=C(O)CCCN1C(=O)/C(=C/C=C/c2ccco2)SC1=S | 7.29% (inactive) |
| Cc1c(Cl)cccc1NC(=S)NCCc1ccccn1 | 20.7% (inactive) |
| Cc1cccc(CSc2ncccc2C(=O)O)c1 | 2.89% (inactive) |
| N#C/C(=N\Nc1ccccc1Cl)C(=O)c1ccccc1 | 12.7% (inactive) |
| O=C(CNC(=O)c1cccc(Br)c1)N/N=C/c1cc(Br)cc(Br)c1O | 0.13% (inactive) |
| CSc1nnc(-c2cc(-c3ccc(C)cc3)nc3ccccc23)o1 | -2.26% (inactive) |
| O=C(Nc1nccs1)c1csc2c1CCCC2 | 8.61% (inactive) |
| CCCCc1cc(=O)oc2c(CN3CCCC3)c(O)c(Cl)cc12 | 13.1% (inactive) |
| Cn1c(CSc2nc3ccccc3n2C)nc2ccccc21 | -4.15% (inactive) |
| CCCn1c(C)cc(/C=C(\C#N)C(=O)OCC(=O)NC(=O)NCC)c1C | 8.1% (inactive) |
| COc1ccc(C(=O)COc2ccc(F)cc2)c(O)c1C | 0.41% (inactive) |
| C=CCN(C(=O)Cn1c(C(=O)OC)cc2oc(C)cc21)c1ccccc1 | 0.64% (inactive) |
| COc1ccc(C2CC(c3ccccc3)=NN2c2ccc(S(N)(=O)=O)cc2)cc1 (stereo unspecified) | 22.3% (inactive) |
| COc1ccc(CN2C(=O)c3cccc4cccc(c34)C2=O)cc1 | -0.38% (inactive) |
| COc1cc(/C=C2/SC(=S)N(CC(=O)Nc3nc4ccccc4s3)C2=O)cc(OC)c1OC | 6.28% (inactive) |
| COc1cc(OC)c(NS(=O)(=O)c2cc(C(=O)OC(C)C(=O)NC3CC3)c(Cl)cc2Cl)cc1Cl (stereo unspecified) | 10% (inactive) |
| CCN(CC)CCC(=O)Nc1cccc2c1C(=O)c1ccccc1C2=O | 7.62% (inactive) |
| COc1ccc(-c2nn(-c3ccccc3)cc2/C=C/C(=O)N2CCN(c3ccccn3)CC2)cc1 | 1.49% (inactive) |
